This passage reports outcome and Potency results from PubChem BioAssay (NCATS).

Records with an inconclusive call do not appear. Where a call stands in place of a potency, no number is given. Active and inactive are the calls of the source. Calls come from the whole dose curve; as a rule, active = well fitted inhibition curve with a large enough effect; inconclusive = small, poorly fitted or top-dose-only effect; inactive = flat fitted curve, though single readings scatter.

For the experiment, the system named is CRL-7250. The experiment in a line: qHTS assay to identify novel small-molecules to repurpose for Merkel cell carcinoma treatment (AID 1296009). Note: nearly all actives have a fitted effect of over 60% in size. To be noted: MCC and control cell lines, CellTiter-Glo viability, 72 h; series mostly up to 92 µM. A digest of the protocol:
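Viability readout: ATP luminescence (CellTiter-Glo) after 72 hr drug exposure at 37 degree celsius. Dose-response format was 8 points for NPC and 11 points for MIPE; data normalized to in-plate controls.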
A general note: Quantitative high-throughput screening tests each substance at several concentrations.
For `C[C@@H]1O[C@@H](O[C@@H]2[C@@H](O[C@@H]3O[C@@H](C)[C@H](O[C@@H]4OC[C@H](O)[C@H](O[C@@H]5OC[C@@H](O)[C@H](O)[C@H]5O)[C@H]4O)[C@@H](O[C@@H]4OC[C@](O)(CO)[C@H]4O)[C@H]3O)[C@H](OC(=O)[C@]34CCC(C)(C)C[C@H]3C3=CCC5[C@@]6(C)C[C@H](O)[C@H](O[C@@H]7O[C@H](CO[C@@H]8OC[C@H](O)[C@H](O)[C@H]8O)[C@@H](O)[C@H](O)[C@H]7O)C(C)(C)C6CC[C@@]5(C)[C@]3(C)C[C@H]4O)OC[C@H]2O)[C@H](O)[C@H](O)[C@H]1O` (stereo not given in full), the outcome is “inactive [at 9.27 µM]”.

`CCOC(=O)c1sc(NC(=O)[C@H](C(C)C)n2c(=O)[nH]c3ccccc3c2=O)nc1C`: the Potency entry is “inactive”.

Regarding `NCc1c[nH]c(=S)n1[C@@H]1CCc2c(F)cc(F)cc2C1`, the Potency entry was “inactive”.

As to `CC(=O)OC[C@]1(O)[C@H]2[C@H](OC(=O)CC(C)C)OC=C(CO[C@@H]3O[C@H](CO)[C@@H](O)[C@H](O)[C@H]3O)[C@H]2C[C@@H]1O`, the Potency entry was “inactive”.

On to `Nc1c(-c2ccccc2)nc(Cl)c2c(O)n[nH]c(=O)c12`, for which the Potency entry was “inactive”.

For `O=c1ccn(C2OC(CO)C(O)C2O)c(=O)[nH]1` (stereo not given), the Potency result is “inactive”.

With `O=C(OC(C(F)(F)F)C(F)(F)F)N1CCN(Cc2cccc(Oc3ccccc3)c2)CC1`, the Potency entry was “inactive”.

For the compound `COc1cc(OC)cc(-c2ccc3c(-c4ccc(F)cc4)[nH]nc3n2)c1`, the Potency result was “inactive”.

Turning to `C[C@]1(O)CC[C@@H]2C(C(=O)O)=CO[C@@H](O[C@@H]3O[C@H](COC(=O)/C=C/c4ccc(O)c(O)c4)[C@@H](O)[C@H](O)[C@H]3O)[C@@H]21`, the Potency entry is “inactive”.

Regarding `CC1=C2CC(C)(C)CC2C(O)C2=C(C1)C(=O)OC2O` (stereo not given), the Potency entry was “inactive”.

With `COc1ccc(S(=O)(=O)Nc2c(C)cc(C)cc2C)cc1`, the Potency entry is “inactive”.

`NC[C@@H]1O[C@@H](O[C@@H]2[C@@H](O[C@@H]3O[C@H](CO)[C@@H](O)[C@H]3O)[C@H](O)[C@@H](N)C[C@H]2N)[C@@H](N)[C@H](O)[C@H]1O`: the outcome was “inactive [at 9.27 µM]”.

In the case of `CC1(C)CC(=O)N(CCCCN2CCN(c3ncccn3)CC2)C(=O)C1`, the Potency entry was “inactive”.

Take `CC1(C)C2CC=C(COC3OC(COC4OCC(O)(CO)C4O)C(O)C(O)C3O)C1C2` (stereo not given): the Potency result is “inactive”.

Consider `CC(=C\C(C)O)/C=C(\C)C(=O)CC1CC(CC(N)=O)CC(=O)O1` (stereo not given), for which the Potency result is “inactive”.
